Laboratory results taken from article PMC11006913.

Columns and labels:
Assay in all cases: PBM; 200 nM protein, PBS
Settings in all cases: dsDNA, one strand shown
[1] = biological target: SHOX (Homo sapiens, UniProt O15266 103-189, R173C)
[2] = biological target: HOXB9 (Homo sapiens, UniProt P17482 171-250)
[3] = biological target: HOXB9 (Homo sapiens, UniProt P17482 171-250, R186Q)
[4] = biological target: HOXB6 (Homo sapiens, UniProt P17509 132-218, K202E)
[5] = biological target: VAX1 (Homo sapiens, UniProt Q5SQQ9 86-172, K157R)
[6] = biological target: HOXB6 (Homo sapiens, UniProt P17509 132-218)
[7] = biological target: HESX1 (Homo sapiens, UniProt Q9UBX0 95-180, R165K)
[8] = biological target: HESX1 (Homo sapiens, UniProt Q9UBX0 95-180)
[9] = biological target: HESX1 (Homo sapiens, UniProt Q9UBX0 95-180, F115L)
[10] = biological target: PROP1 (Homo sapiens, UniProt O75360 56-141)
[11] = biological target: PROP1 (Homo sapiens, UniProt O75360 56-141, R99H)
[12] = biological target: PROP1 (Homo sapiens, UniProt O75360 56-141, F88S)
[13] = biological target: HOXA2 (Homo sapiens, UniProt O43364 129-215, R185T)
[14] = biological target: HOXA2 (Homo sapiens, UniProt O43364 129-215, R185K)
[15] = biological target: HOXA2 (Homo sapiens, UniProt O43364 129-215, Y150S)
[16] = biological target: HOXA2 (Homo sapiens, UniProt O43364 129-215)
[17] = biological target: ALX3 (Homo sapiens, UniProt O95076 139-225, N203Q)
[18] = biological target: ALX3 (Homo sapiens, UniProt O95076 139-225, L168Q)
[19] = biological target: ALX3 (Homo sapiens, UniProt O95076 139-225, L168V)
[20] = biological target: ALX3 (Homo sapiens, UniProt O95076 139-225, N203S)
ALX3 (Homo sapiens, UniProt O95076 139-225, N203S), sequence (O95076 139-225 N203S): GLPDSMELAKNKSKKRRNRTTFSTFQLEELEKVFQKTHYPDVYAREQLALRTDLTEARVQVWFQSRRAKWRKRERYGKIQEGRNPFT

HESX1 (Homo sapiens, UniProt Q9UBX0 95-180, F115L), sequence (Q9UBX0 95-180 F115L): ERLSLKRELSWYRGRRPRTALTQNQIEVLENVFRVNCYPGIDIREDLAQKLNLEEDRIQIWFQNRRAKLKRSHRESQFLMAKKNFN
HOXA2 (Homo sapiens, UniProt O43364 129-215, Y150S), sequence (O43364 129-215 Y150S): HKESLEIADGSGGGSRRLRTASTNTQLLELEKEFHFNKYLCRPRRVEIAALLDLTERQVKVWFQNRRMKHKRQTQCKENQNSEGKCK
PROP1 (Homo sapiens, UniProt O75360 56-141, F88S), sequence (O75360 56-141 F88S): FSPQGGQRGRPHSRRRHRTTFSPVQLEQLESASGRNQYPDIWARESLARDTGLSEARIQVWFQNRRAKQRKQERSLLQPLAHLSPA
VAX1, sequence (Q5SQQ9 86-172 K157R): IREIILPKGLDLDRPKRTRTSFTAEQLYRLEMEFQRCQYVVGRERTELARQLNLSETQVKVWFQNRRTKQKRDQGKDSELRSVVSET
HOXB9 (Homo sapiens, UniProt P17482 171-250, R186Q), sequence (P17482 171-250 R186Q): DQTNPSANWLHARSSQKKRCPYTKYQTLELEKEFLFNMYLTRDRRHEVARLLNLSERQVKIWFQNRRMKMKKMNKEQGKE
HOXB9 (Homo sapiens, UniProt P17482 171-250), sequence (P17482 171-250): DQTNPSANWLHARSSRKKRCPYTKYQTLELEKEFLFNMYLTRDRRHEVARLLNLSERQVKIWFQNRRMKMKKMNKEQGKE
HOXA2 (Homo sapiens, UniProt O43364 129-215), sequence (O43364 129-215): as the sequence (O43364 129-215 Y150S) above, with S22Y counted along it
SHOX, sequence (O15266 103-189 R173C): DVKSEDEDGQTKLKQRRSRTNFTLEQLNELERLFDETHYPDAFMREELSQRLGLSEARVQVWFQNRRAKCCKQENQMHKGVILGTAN
PROP1 (Homo sapiens, UniProt O75360 56-141, R99H), sequence (O75360 56-141 R99H): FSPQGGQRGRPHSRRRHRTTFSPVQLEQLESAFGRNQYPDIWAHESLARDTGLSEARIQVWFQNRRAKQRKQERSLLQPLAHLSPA
PROP1 (Homo sapiens, UniProt O75360 56-141), sequence (O75360 56-141): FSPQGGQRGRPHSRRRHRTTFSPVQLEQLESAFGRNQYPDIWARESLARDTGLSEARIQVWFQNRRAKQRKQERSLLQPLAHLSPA
HOXB6 (Homo sapiens, UniProt P17509 132-218, K202E), sequence (P17509 132-218 K202E): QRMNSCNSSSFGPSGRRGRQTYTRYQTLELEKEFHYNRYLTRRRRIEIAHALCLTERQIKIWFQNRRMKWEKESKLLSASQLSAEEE
HOXA2 (Homo sapiens, UniProt O43364 129-215, R185K), sequence (O43364 129-215 R185K): as the sequence (O43364 129-215 Y150S) above, with S22Y, R57K counted along it
HESX1 (Homo sapiens, UniProt Q9UBX0 95-180, R165K), sequence (Q9UBX0 95-180 R165K): as the sequence (Q9UBX0 95-180 F115L) above, with L21F, R71K counted along it
HOXA2 (Homo sapiens, UniProt O43364 129-215, R185T), sequence (O43364 129-215 R185T): as the sequence (O43364 129-215 Y150S) above, with S22Y, R57T counted along it
HESX1 (Homo sapiens, UniProt Q9UBX0 95-180), sequence (Q9UBX0 95-180): as the sequence (Q9UBX0 95-180 F115L) above, with L21F counted along it
HOXB6 (Homo sapiens, UniProt P17509 132-218), sequence (P17509 132-218): as the sequence (P17509 132-218 K202E) above, with E71K counted along it
ALX3 (Homo sapiens, UniProt O95076 139-225, N203Q), sequence (O95076 139-225 N203Q): as the sequence (O95076 139-225 N203S) above, with S65Q counted along it
ALX3 (Homo sapiens, UniProt O95076 139-225, L168V), sequence (O95076 139-225 L168V): as the sequence (O95076 139-225 N203S) above, with L30V, S65N counted along it
ALX3 (Homo sapiens, UniProt O95076 139-225, L168Q), sequence (O95076 139-225 L168Q): as the sequence (O95076 139-225 N203S) above, with L30Q, S65N counted along it

CGGTCCAA
binding signal [1]: 7.18 upbm affinity estimate (log intensity, higher = more binding, comparable within an allelic series)

ACGCGCAG
binding signal [1]: 7.17 upbm affinity estimate (log intensity, higher = more binding, comparable within an allelic series)

CACTTATA
binding signal [2]: 10.4 upbm affinity estimate (log intensity, higher = more binding, comparable within an allelic series)
binding signal [3]: 10.2 upbm affinity estimate (log intensity, higher = more binding, comparable within an allelic series)

ACGGCGGC
binding signal [4]: 8.91 upbm affinity estimate (log intensity, higher = more binding, comparable within an allelic series)
binding signal [5]: 7.25 upbm affinity estimate (log intensity, higher = more binding, comparable within an allelic series)
binding signal [6]: 9.12 upbm affinity estimate (log intensity, higher = more binding, comparable within an allelic series)

CCAGCGCG
binding signal [7]: 6.43 upbm affinity estimate (log intensity, higher = more binding, comparable within an allelic series)
binding signal [8]: 6.41 upbm affinity estimate (log intensity, higher = more binding, comparable within an allelic series)
binding signal [9]: 6.43 upbm affinity estimate (log intensity, higher = more binding, comparable within an allelic series)

CGCCCGAG
binding signal [2]: 8.15 upbm affinity estimate (log intensity, higher = more binding, comparable within an allelic series)
binding signal [10]: 6.84 upbm affinity estimate (log intensity, higher = more binding, comparable within an allelic series)
binding signal [11]: 6.77 upbm affinity estimate (log intensity, higher = more binding, comparable within an allelic series)
binding signal [3]: 8.29 upbm affinity estimate (log intensity, higher = more binding, comparable within an allelic series)
binding signal [12]: 6.6 upbm affinity estimate (log intensity, higher = more binding, comparable within an allelic series)

CCAGGCCG
binding signal [13]: 7.21 upbm affinity estimate (log intensity, higher = more binding, comparable within an allelic series)
binding signal [14]: 10.2 upbm affinity estimate (log intensity, higher = more binding, comparable within an allelic series)
binding signal [15]: 10.3 upbm affinity estimate (log intensity, higher = more binding, comparable within an allelic series)
binding signal [16]: 7.17 upbm affinity estimate (log intensity, higher = more binding, comparable within an allelic series)

CGGGCTCC
binding signal [4]: 8.71 upbm affinity estimate (log intensity, higher = more binding, comparable within an allelic series)
binding signal [13]: 6.41 upbm affinity estimate (log intensity, higher = more binding, comparable within an allelic series)
binding signal [2]: 7.77 upbm affinity estimate (log intensity, higher = more binding, comparable within an allelic series)
binding signal [17]: 7.6 upbm affinity estimate (log intensity, higher = more binding, comparable within an allelic series)
binding signal [14]: 9.88 upbm affinity estimate (log intensity, higher = more binding, comparable within an allelic series)
binding signal [18]: 7.45 upbm affinity estimate (log intensity, higher = more binding, comparable within an allelic series)
binding signal [3]: 7.82 upbm affinity estimate (log intensity, higher = more binding, comparable within an allelic series)
binding signal [19]: 7.45 upbm affinity estimate (log intensity, higher = more binding, comparable within an allelic series)
binding signal [15]: 10.2 upbm affinity estimate (log intensity, higher = more binding, comparable within an allelic series)
binding signal [20]: 7.54 upbm affinity estimate (log intensity, higher = more binding, comparable within an allelic series)
binding signal [16]: 6.39 upbm affinity estimate (log intensity, higher = more binding, comparable within an allelic series)
binding signal [5]: 6.27 upbm affinity estimate (log intensity, higher = more binding, comparable within an allelic series)
binding signal [6]: 8.31 upbm affinity estimate (log intensity, higher = more binding, comparable within an allelic series)

GCCACTTA
binding signal [2]: 10.1 upbm affinity estimate (log intensity, higher = more binding, comparable within an allelic series)
binding signal [3]: 10 upbm affinity estimate (log intensity, higher = more binding, comparable within an allelic series)

ACCCGGGC
binding signal [1]: 7.15 upbm affinity estimate (log intensity, higher = more binding, comparable within an allelic series)

CTTCCGTC
binding signal [7]: 6.54 upbm affinity estimate (log intensity, higher = more binding, comparable within an allelic series)
binding signal [8]: 6.45 upbm affinity estimate (log intensity, higher = more binding, comparable within an allelic series)
binding signal [9]: 6.61 upbm affinity estimate (log intensity, higher = more binding, comparable within an allelic series)

GCACTTAA
binding signal [4]: 9.75 upbm affinity estimate (log intensity, higher = more binding, comparable within an allelic series)
binding signal [13]: 10.2 upbm affinity estimate (log intensity, higher = more binding, comparable within an allelic series)
binding signal [14]: 12.3 upbm affinity estimate (log intensity, higher = more binding, comparable within an allelic series)
binding signal [15]: 10.8 upbm affinity estimate (log intensity, higher = more binding, comparable within an allelic series)
binding signal [16]: 10.4 upbm affinity estimate (log intensity, higher = more binding, comparable within an allelic series)
binding signal [6]: 10.9 upbm affinity estimate (log intensity, higher = more binding, comparable within an allelic series)

CGGACCCG
binding signal [4]: 8.97 upbm affinity estimate (log intensity, higher = more binding, comparable within an allelic series)
binding signal [6]: 9 upbm affinity estimate (log intensity, higher = more binding, comparable within an allelic series)

CTACTTAA
binding signal [10]: 8.53 upbm affinity estimate (log intensity, higher = more binding, comparable within an allelic series)
binding signal [11]: 8.11 upbm affinity estimate (log intensity, higher = more binding, comparable within an allelic series)
binding signal [12]: 7.26 upbm affinity estimate (log intensity, higher = more binding, comparable within an allelic series)

CCCGGCGG
binding signal [10]: 6.68 upbm affinity estimate (log intensity, higher = more binding, comparable within an allelic series)
binding signal [11]: 6.68 upbm affinity estimate (log intensity, higher = more binding, comparable within an allelic series)
binding signal [12]: 6.39 upbm affinity estimate (log intensity, higher = more binding, comparable within an allelic series)

CCGGAGCC
binding signal [4]: 8.96 upbm affinity estimate (log intensity, higher = more binding, comparable within an allelic series)
binding signal [6]: 8.93 upbm affinity estimate (log intensity, higher = more binding, comparable within an allelic series)

AATTAGCT
binding signal [7]: 11.6 upbm affinity estimate (log intensity, higher = more binding, comparable within an allelic series)
binding signal [8]: 11.6 upbm affinity estimate (log intensity, higher = more binding, comparable within an allelic series)
binding signal [17]: 8.34 upbm affinity estimate (log intensity, higher = more binding, comparable within an allelic series)
binding signal [1]: 9.43 upbm affinity estimate (log intensity, higher = more binding, comparable within an allelic series)
binding signal [10]: 11 upbm affinity estimate (log intensity, higher = more binding, comparable within an allelic series)
binding signal [11]: 10.9 upbm affinity estimate (log intensity, higher = more binding, comparable within an allelic series)
binding signal [18]: 10.3 upbm affinity estimate (log intensity, higher = more binding, comparable within an allelic series)
binding signal [19]: 9.87 upbm affinity estimate (log intensity, higher = more binding, comparable within an allelic series)
binding signal [12]: 7.6 upbm affinity estimate (log intensity, higher = more binding, comparable within an allelic series)
binding signal [9]: 7.79 upbm affinity estimate (log intensity, higher = more binding, comparable within an allelic series)
binding signal [20]: 8.56 upbm affinity estimate (log intensity, higher = more binding, comparable within an allelic series)
binding signal [5]: 12.4 upbm affinity estimate (log intensity, higher = more binding, comparable within an allelic series)
